The list is not random: actives were taken first. Their share in the collection is about 5%.
HCMV antiviral: inhibitors of human cytomegalovirus; HFF cells, HCMV-luciferase reporter, 72 h; stronger effect = lower value; AID 1259415; activity change, negative = inhibition, % at 57.5 µM; actives 4.5% (n = 410,000); in the data active means activity change below about -60%; inconclusive means no clear call, values can overlap the other calls; inactive means above about -39%
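After 16 h attachment at 37C, HFF cells received test compound and HCMV-luciferase (1 PFU/cell); reporter luminescence read 72 h later, data normalized against buffer-only and known inhibitor Salinomycin.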
VACV Venus inh: vaccinia inhibition (Venus reporter); Potency, µM (titrated, usually from 36.5 µM), for the others: at the top dose activity change, negative = inhibition, most hits filed as inhibitors; Vaccinia virus Venus reporter expression, fluorescence; AID 720580; actives 0.46% (n = 330,000); calls by dose curve; tested in A549 cells; further: potency means the concentration at half of the fitted maximal effect; nearly all actives have a fitted effect of over 30% in size
LmPK inhibitor: blocks Leishmania mexicana pyruvate kinase activity; purified LmPK, Kinase-Glo ATP luminescence, 1 h; Potency, µM (highest dose often 57.5 µM), inactives show at the highest dose activity change, negative = inhibition, actives largely listed as inhibitors; Q27686; actives 0.37% (n = 290,000); AID 1721; further: potency means the concentration at half of the fitted maximal effect
Target sequence (Q27686 whole entry, looked up): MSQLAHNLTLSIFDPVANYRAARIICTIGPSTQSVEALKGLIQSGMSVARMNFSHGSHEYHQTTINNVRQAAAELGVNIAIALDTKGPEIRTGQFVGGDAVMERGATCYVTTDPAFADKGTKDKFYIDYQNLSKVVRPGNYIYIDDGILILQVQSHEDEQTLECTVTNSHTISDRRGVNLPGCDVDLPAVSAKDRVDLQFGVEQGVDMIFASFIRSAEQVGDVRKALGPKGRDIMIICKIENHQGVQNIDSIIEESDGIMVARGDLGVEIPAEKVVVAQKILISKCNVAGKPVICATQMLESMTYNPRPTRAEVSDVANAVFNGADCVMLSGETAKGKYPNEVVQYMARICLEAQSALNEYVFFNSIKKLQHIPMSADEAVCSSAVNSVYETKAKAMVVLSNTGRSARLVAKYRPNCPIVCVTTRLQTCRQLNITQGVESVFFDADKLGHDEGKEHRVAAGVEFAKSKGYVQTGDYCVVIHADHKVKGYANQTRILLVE
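Screened at intermediate enzyme activity to detect both inhibitors and activators: LmPK at 0.1 nM, with a 0.5 nM enzyme column as activation reference. PEP 0.5 mM, ADP 0.1 mM; ATP detected by luminescence after 1 h.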
Vaccinia mCherry: vaccinia inhibition (mCherry reporter). Vaccinia virus mCherry reporter infection, fluorescence. Potency, µM (doses to about 36.5 µM), without a hit: at the top dose activity change, negative = inhibition, actives largely listed as inhibitors. actives 0.63% (n = 310,000). AID 720579; calls by dose curve; tested in A549 cells; further: potency means the concentration at half of the fitted maximal effect; nearly all actives have a fitted effect of over 35% in size
TbPYK inhibitor: T. brucei pyruvate kinase inhibition; TbPYK enzyme, Kinase-Glo Plus ATP luminescence, 45 min; Q57TT1; Potency, µM (highest dose often 76.8 µM), inactives show at the top dose activity, negative = inhibition, hits mostly inhibitors; actives 0.12% (n = 410,000); further: potency means the concentration at half of the fitted maximal effect; nearly all actives have a fitted effect of over 50% in size
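Assay buffer: 50 mM TEA pH 7.2, 100 mM KCl, 10 mM MgCl2, 0.05% BSA, 0.01% Tween-20. Pyruvate kinase from T. brucei plus substrate met compound, then ADP (130 uM final). Luminescence was read post 45 min RT.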
Active calls of the source: *; i = inactive; ? = inconclusive; nt = no result shown; ! = not confirmed by another sample; [ ] = dose if it differs, or a comment. Unless noted, the call rests on the fitted dose curve; in most records, active means well fitted curve in the direction sought with a large enough effect; inconclusive means small, poorly fitted or top-dose-only effect, or another doubt; inactive means no such curve, though single readings can be large; an effect the other way counts as inactive or inconclusive. On the % scale 0 is the no-effect control and ±100 the full control effect.

SMILES | HCMV antiviral | VACV Venus inh | LmPK inhibitor | Vaccinia mCherry | TbPYK inhibitor
N#Cc1ccc(-c2nc3cc(Cl)ccc3c(=O)n2O)cc1 | 9 | nt | -7% | nt | 5%
CCCCOc1cccc(C2c3c(-c4cc(C)ccc4O)n[nH]c3C(=O)N2CCOC)c1 (stereo not given) | -39 | -26% | nt | -26% | -2%
CCCCc1ccc(/C(C)=N/NC(=O)C2CCCC2)cc1 | -27 | -15% | 0% | ? | 2%
Cc1ccc(-c2nnc(Nc3cccc(Br)c3)c3ccccc23)cc1S(=O)(=O)N1CCN(C)CC1 | ? | ? | nt | -29% | 4%
CCc1ccc2c(c1)C1(NN=C(c3ccc(C)cc3)S1)C(=O)N2 (stereo not given) | -101* | ? | -13% | ? | -15%
CC1(C(=O)Nc2nccs2)CCN1C(=O)C1(c2ccccc2)CC1 (stereo not given) | -36 | -3% | nt | 38% | 0%
Cc1cccc(N2CCN(C(=O)CCS(=O)(=O)c3ccc4c(c3)oc(=O)n4C)CC2)c1C | -62*! | -28% | 2% | ? | 4%
O=C(O)CCSc1nc2ccccc2s1 | -82* | -4% | -10% | -15% | 4%
CSc1nc2ccc3nc(NC(=O)C4COc5ccccc5O4)sc3c2s1 (stereo not given) | -78* | ? | 0% | i | 3%
CCOc1ccccc1Nc1nnc(SCC(=O)Nc2nc(-c3ccc(OC)cc3)cs2)s1 | 1 | -15% | -1% | -9% | ?
O=C(NCCc1ccccc1)C(=O)NCC(c1cccnc1)N1CCN(c2ccc(F)cc2)CC1 (stereo not given) | -24 | ? | nt | -29% | 4%
COc1ccc(CCc2nnc(CCC(=O)N(C)Cc3ccnc4ccccc34)o2)cc1 | -64* | -9% | 12% | -4% | 3%
COc1ccc(NC(=O)CCS(=O)(=O)c2nc(-c3cccs3)cc(C(F)(F)F)n2)cc1OC | -101* | -11%[7.34 µM] | nt | -8%[7.34 µM] | -5%
Cc1ccc(-c2csnn2)cc1 | -15 | nt | -11% | nt | -2%
Oc1ccccc1CN1CCCN(Cc2ccccc2O)C1 | 16 | nt | 1% | nt | -1%
O=C(O)C1C2CCC(C2)C1C(=O)NCCCn1ccnc1 (stereo not given) | 26 | -9% | 0% | nt | -9%
CCOC(=O)/C(=C\c1cccnc1)C(=O)c1cc(C(C)=O)c(Nc2ccccc2)s1 | nt | 11µM* | 1% | 13µM* | ?
CC(=O)c1cccc(NC(=O)c2ccc([N+](=O)[O-])o2)c1 | -87* | -2%[7.34 µM] | nt | -2%[7.34 µM] | -1%
CCCCc1nc2ccccc2n2c(-c3ccc(OC)cc3)c3c(=O)n(C)c(=O)n(C)c3c12 | 16 | -4% | nt | -11% | 2%
CCCCCCCCCCCCCCCC[n+]1ccc(/C=C/c2c[nH]c3ccccc23)cc1 | nt | 29% | nt | ? | nt
O=C(Nc1c(Cl)ccc2nsnc12)c1ccc([N+](=O)[O-])o1 | -106* | nt | -1% | nt | 2%
CC(=O)Nc1ccc(C(=O)Nc2ccc(S(=O)(=O)Nc3nccc(C)n3)cc2)cc1 | -13 | nt | -1% | nt | 4%
COc1ccc(-c2csc3nc(-c4cccnc4)nc(Cl)c23)cc1OC | -71* | -30% | 2% | -25% | -24%
CCn1c(SCC(=O)Nc2nc(-c3ccc(C)cc3)cs2)nnc1-c1ccccc1 | -72* | nt | 1% | nt | -13%
COc1ccc(-c2csc(NC3OC(=O)c4c3ccc(OC)c4OC)n2)cc1OC (stereo not given) | -98* | ? | 7% | ? | -18%
SMILES | HCMV antiviral | VACV Venus inh | LmPK inhibitor | Vaccinia mCherry | TbPYK inhibitor
COc1cc(C(=O)NCc2ccc3c(c2)CCN3C(=O)c2ccc(Cl)cc2)cc(OC)c1OC | -26 | -15% | nt | ? | -3%
N#C/C(=C(/O)COC(=O)COc1cccc(Br)c1)c1nc2ccccc2[nH]1 | -78* | nt | -2% | nt | 0%
CCN1CCN(Cc2ccc(NC(=O)c3ccc(C)c(NC(=O)c4cc(-c5ccc(Br)cc5)n[nH]4)c3)cc2C(F)(F)F)CC1 | ? | 10µM* | 2% | -26% | 4%
CCc1nn(CC(=O)N2CCN(Cc3ccc4c(c3)OCO4)CC2)c(=O)c2cc3occc3n12 | -61* | -12% | 1% | i | 4%
CCc1ccc(CNC(=O)c2ccc3c(Cl)c4c(nc3c2)CCCC4)cc1 | -26 | -5% | nt | -14% | 0%
COc1ccc(C(=O)C2CCCN(Cc3cccn3-c3nccs3)C2)cc1OC (stereo not given) | -19 | nt | -1% | nt | 5%
Cc1cccc2cc(C#N)c(SCC(=O)NNC(=O)Cc3ccccc3)nc12 | -63* | nt | 4% | nt | 5%
CCOC(=O)c1ccc(NC(=O)COc2cccc3c(=O)n(C)ccc23)cc1 | 6 | -20% | nt | ? | -3%
CC(NC(=O)c1ccccc1Cl)C(=O)Nc1ccc2c(c1)OCO2 (stereo not given) | 8 | -17% | nt | -15% | -11%
O=C(CC1SC(=O)N(Cc2ccccc2)C1=O)Nc1nccs1 (stereo not given) | -28 | -4% | 3% | -10% | 2%
COc1ccc(Cl)cc1C(=O)CSc1nnnn1C1CCCCC1 | -62* | -16% | 1% | -23% | -1%
COCCCN1C(=O)c2ccc(C(=O)Nc3ccc(C)cc3C)cc2C1=O | -92* | nt | -3% | nt | 1%
CCOc1ccc2nc(NC(=O)CSc3nc4cccnc4n3C)sc2c1 | -30 | ? | 4% | ? | -9%
COCC(=O)N/N=C/c1ccc(Sc2nc3ccccc3s2)o1 | -17 | 55% | 2% | -20% | -12%
CC1(C)CC(=O)C=C(/C=C/c2ccccc2)C1 | -30 | -11% | nt | i | 1%
Cc1ccc([N+](=O)[O-])c(NC2OC(CO)C(O)C2O)c1 (stereo not given) | 63 | -9% | -9% | i | 1%
Cn1c2ccccc2c2cnn(CC(=O)NCCCN3CCN(c4ccccc4F)CC3)c(=O)c21 | -15 | -22% | 3% | -26% | -1%
COc1ccc(OCCN2CCC(C(=O)NC(c3ccccc3)c3ccc4ccccc4n3)CC2)cc1 (stereo not given) | nt | -20% | nt | -30% | 0%
O=[N+]([O-])c1cc(NS(=O)(=O)c2ccc(Cl)nc2)ccc1Cl | -22 | -17% | nt | ? | 4%
COC(=O)c1cc(NC(=O)CCc2c(C)nc3cc(-c4ccccc4)nn3c2C)cc(C(=O)OC)c1 | 8 | 3% | nt | -3% | 3%
COCCn1c(=S)[nH]c2cc(C(=O)N3CCc4ccccc43)ccc2c1=O | -70* | nt | 3% | nt | -12%
O=C(c1cc(-c2ccccc2)nc2ccccc12)N1N=C(C(F)F)CC1(O)C(F)F (stereo not given) | 15 | -20% | 4% | i | -12%
O=C(OCC12CC3CC(CC(C3)C1)C2)c1ccc(NCc2cc(O)ccc2O)cc1 | -77* | ? | nt | ? | ?
COC(=O)c1c(-c2ccc(C)cc2)csc1NC(=O)c1c(-c2ccccc2)noc1C | -71* | nt | 3% | nt | nt
